PubChem BioAssay AID1159580 (chemical genetic matrix, 2015)
Out of some 5,500 compounds screened, about 2,000 (36%) were called active. Not shown: some 18% with an inconclusive outcome. Cut-off read from the data, not from the text of the source: active = normalized growth mostly below about 0.91 (no sharp cut-off); inconclusive = no clear call, values can overlap the other calls; inactive = mostly above about 0.92. Some of the results follow.

Assay: chemical genetic growth profiling, strain panel (AID 1159580);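 note: tested at 20 µM; growth read once vehicle control cultures reached saturation at 30 °C; 1 = growth at the plate median or of vehicle wells; lower values mean less growth of the strain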
Conditions: growth OD

Measured: normalized growth

COC(=O)[C@@H]1C(O)CC[C@H]2CN3CCc4c([nH]c5ccccc45)[C@@H]3C[C@@H]21 (some centres not stated)
inactive: S. cerevisiae deletion strains, locus YJR075W, strain HOC1, hits give low values 0.993 | S. cerevisiae deletion strains, locus YKL009W, strain mrt4, hits give low values 0.968 | S. cerevisiae deletion strains, locus YKL068W, hits give low values 0.982 | S. cerevisiae deletion strains, locus YKL085W, strain MDH1 (second series), hits give low values 0.982 | S. cerevisiae deletion strains, locus YKL085W, strain MDH1, hits give low values 0.982 | S. cerevisiae deletion strains, locus YKL160W, strain elf1, hits give low values 1.01 | S. cerevisiae deletion strains, locus YKL190W, strain CNB1, hits give low values 0.994 | S. cerevisiae deletion strains, locus YKR001C, strain vps1, hits give low values 0.979 | S. cerevisiae deletion strains, locus YKR026C, strain gcn3, hits give low values 1.01 | S. cerevisiae deletion strains, locus YKR091W, strain srl3, hits give low values 1.02 | S. cerevisiae deletion strains, locus YLL001W, strain dnm1, hits give low values 1.02 | S. cerevisiae deletion strains, locus YLL026W, hits give low values 1.01 | S. cerevisiae deletion strains, locus YLL041C, strain sdh2, hits give low values 1.02 | S. cerevisiae deletion strains, locus YLR027C, strain aat2, hits give low values 1.01 | S. cerevisiae deletion strains, locus YLR039C, strain RIC1, hits give low values 0.977 | S. cerevisiae deletion strains, locus YLR058C, strain SHM2, hits give low values 0.988 | S. cerevisiae deletion strains, locus YLR102C, strain apc9, hits give low values 0.995 | S. cerevisiae deletion strains, locus YLR113W, strain HOG1, hits give low values 1 | S. cerevisiae deletion strains, locus YLR221C, strain rsa3, hits give low values 1 | S. cerevisiae deletion strains, locus YLR258W, strain gsy2, hits give low values 1.01 | S. cerevisiae deletion strains, locus YLR262C, strain YPT6 (second series), hits give low values 1 | S. cerevisiae deletion strains, locus YLR262C, strain YPT6, hits give low values 0.962 | S. cerevisiae deletion strains, locus YLR268W, strain sec22, hits give low values 1.01 | S. cerevisiae deletion strains, locus YLR320W, strain mms22, hits give low values 1.01 | S. cerevisiae deletion strains, locus YLR330W, strain CHS5, hits give low values 0.996 | S. cerevisiae deletion strains, locus YLR342W, strain FKS1 (second series), hits give low values 0.978 | S. cerevisiae deletion strains, locus YLR342W, strain FKS1, hits give low values 1.01 | S. cerevisiae deletion strains, locus YLR357W, strain rsc2, hits give low values 1.01 | S. cerevisiae deletion strains, locus YLR370C, strain arc18, hits give low values 1.02 | S. cerevisiae deletion strains, locus YLR371W, strain rom2, hits give low values 0.976 | S. cerevisiae deletion strains, locus YLR384C, strain iki3, hits give low values 1.02 | S. cerevisiae deletion strains, locus YLR418C, strain cdc73, hits give low values 1.05 | S. cerevisiae deletion strains, locus YML016C, strain PPZ1, hits give low values 0.983 | S. cerevisiae deletion strains, locus YML032C, strain rad52, hits give low values 0.971 | S. cerevisiae deletion strains, locus YML120C, strain ndi1, hits give low values 1.02 | S. cerevisiae deletion strains, locus YML124C, strain tub3, hits give low values 0.991 | S. cerevisiae deletion strains, locus YMR058W, strain fet3, hits give low values 1.01 | S. cerevisiae deletion strains, locus YMR078C, strain ctf18, hits give low values 0.988 | S. cerevisiae deletion strains, locus YMR125W, strain sto1, hits give low values 1 | S. cerevisiae deletion strains, locus YMR129W, hits give low values 1.01 | S. cerevisiae deletion strains, locus YMR205C, strain PFK2, hits give low values 1.03 | S. cerevisiae deletion strains, locus YMR223W, strain ubp8, hits give low values 0.97 | S. cerevisiae deletion strains, locus YMR231W, strain pep5, hits give low values 1.01 | S. cerevisiae deletion strains, locus YMR263W, strain SAP30, hits give low values 0.995 | S. cerevisiae deletion strains, locus YMR307W, strain GAS1, hits give low values 1 | S. cerevisiae deletion strains, locus YNL067W, strain RPL9B, hits give low values 1.01 | S. cerevisiae deletion strains, locus YNL071W, strain lat1, hits give low values 1.02 | S. cerevisiae deletion strains, locus YNL128W, strain TEP1, hits give low values 1 | S. cerevisiae deletion strains, locus YNL153C, strain GIM3, hits give low values 1.01 | S. cerevisiae deletion strains, locus YNL183C, strain NPR1, hits give low values 0.973 | S. cerevisiae deletion strains, locus YNL209W, strain ssb2, hits give low values 1.01 | S. cerevisiae deletion strains, locus YNL233W, strain BNI4, hits give low values 1.01 | S. cerevisiae deletion strains, locus YNL248C, strain rpa49, hits give low values 1.01 | S. cerevisiae deletion strains, locus YNL250W, strain rad50, hits give low values 0.975 | S. cerevisiae deletion strains, locus YNL271C, strain bni1, hits give low values 0.987 | S. cerevisiae deletion strains, locus YNL298W, strain CLA4, hits give low values 0.975 | S. cerevisiae deletion strains, locus YNL307C, strain MCK1, hits give low values 0.996 | S. cerevisiae deletion strains, locus YNL322C, strain KRE1 (second series), hits give low values 1.01 | S. cerevisiae deletion strains, locus YNL322C, strain KRE1, hits give low values 0.99 | S. cerevisiae deletion strains, locus YNR049C, strain mso1, hits give low values 1.01 | S. cerevisiae deletion strains, locus YNR052C, strain pop2, hits give low values 0.989 | S. cerevisiae deletion strains, locus YOL006C, strain TOP1, hits give low values 1.01 | S. cerevisiae deletion strains, locus YOL012C, strain htz1 0.815 | S. cerevisiae deletion strains, locus YOL147C, strain pex11, hits give low values 0.99 | S. cerevisiae deletion strains, locus YOR001W, strain rrp6, hits give low values 1.02 | S. cerevisiae deletion strains, locus YOR061W, strain CKA2, hits give low values 0.996 | S. cerevisiae deletion strains, locus YOR069W, strain VPS5, hits give low values 0.992 | S. cerevisiae deletion strains, locus YOR070C, strain gyp1, hits give low values 1.02 | S. cerevisiae deletion strains, locus YOR080W, strain dia2, hits give low values 1.01 | S. cerevisiae deletion strains, locus YOR083W, strain WHI5, hits give low values 1 | S. cerevisiae deletion strains, locus YOR106W, strain vam3, hits give low values 0.997 | S. cerevisiae deletion strains, locus YOR136W, strain idh2, hits give low values 0.99 | S. cerevisiae deletion strains, locus YOR144C, strain elg1, hits give low values 0.983 | S. cerevisiae deletion strains, locus YOR184W, strain ser1, hits give low values 0.981 | S. cerevisiae deletion strains, locus YOR231W, strain MKK1, hits give low values 1.02 | S. cerevisiae deletion strains, locus YOR265W, strain rbl2, hits give low values 0.998 | S. cerevisiae deletion strains, locus YOR270C, strain vph1, hits give low values 1 | S. cerevisiae deletion strains, locus YOR290C, strain snf2, hits give low values 0.971 | S. cerevisiae deletion strains, locus YOR316C, strain cot1, hits give low values 0.981 | S. cerevisiae deletion strains, locus YPL051W, strain arl3, hits give low values 0.995 | S. cerevisiae deletion strains, locus YPL055C, strain LGE1, hits give low values 1.01 | S. cerevisiae deletion strains, locus YPL078C, strain atp4, hits give low values 1.03 | S. cerevisiae deletion strains, locus YPL106C, strain sse1, hits give low values 1 | S. cerevisiae deletion strains, locus YPL240C, strain hsp82, hits give low values 1.01 | S. cerevisiae deletion strains, locus YPL241C, strain CIN2, hits give low values 0.99 | S. cerevisiae deletion strains, locus YPL256C, strain CLN2, hits give low values 1 | S. cerevisiae deletion strains, locus YPR119W, strain clb2, hits give low values 0.994 | S. cerevisiae deletion strains, locus YPR141C, strain kar3, hits give low values 0.981 | S. cerevisiae deletion strains, locus YPR163C, strain tif3, hits give low values 0.988 | S. cerevisiae deletion strains, locus YPR167C, strain met16, hits give low values 0.994 | S. cerevisiae deletion strains, strain wtn01, hits give low values 0.995 | S. cerevisiae strains, strain wild type, hits give low values 0.998
